The whole screen tested about 52,000 compounds, of which about 1,700 (3.3%) were called active. The list comes from a sample in which actives are over-represented; it also holds similar structures and randomly drawn compounds. Unmarked numbers belong to inactive results. Cut-off read from the data, not from the text of the source: active = survival mostly below about 52% (no sharp cut-off); inactive = mostly above about 56%.

For this test, the system named is Wild type. The test can be described thus: growth inhibition of S. aureus wild type versus tarO mutant, primary screen, teichoic acid synthesis inhibitors, RN4220, OD600 (AID 463173). Conditions: S. aureus RN4220 wild type/DeltatarO growth, OD600, 18 h, hits give low values, screened at 18.75 µg/mL (by protocol).
As for `Cc1cc(C)cc(NC(=O)Cn2nnc(C(=O)NCCc3ccccc3)c2N)c1`, the survival is 93%.
Then `CC(=O)Nc1c(C)nn(-c2ccccc2)c1N1CCC(C(=O)NCc2ccccc2Cl)CC1`, with -4% (active); and `CCCCn1nc(NC(=O)c2cccc(Cl)c2)c2cc3ccccc3nc21`, with 86%.
In the case of `Cc1ccccc1Cn1c(=O)n(Cc2ccc(Cl)cc2)c(=O)c2cccnc21`, the survival is 82%.
As for `COc1ccc2[nH]c(=O)c(CN(C(=O)Nc3ccccc3)C3CCCC3)cc2c1`, the survival is 103%.
`Cc1[nH]c2ccccc2c1C1(O)C(=O)N(Cc2ccccc2)c2ccc(Cl)cc21` (configuration not stated): the survival is 28%.
On to `COc1ccccc1CNC(=O)CCNS(=O)(=O)c1ccc2c(c1)oc(=O)n2C`, for which the survival was 83%.
To `COC(=O)c1cc2oc(C)cc2n1Cc1ccc(C)cc1` belongs 68%.
To `COc1ccc(CNc2nc(-c3ccc(Cl)cc3)nn2S(=O)(=O)c2ccc(C)cc2)cc1` belongs 64%; to `COc1ccc(Nc2cc(C(=O)NCc3cccs3)c3ccccc3n2)cc1`, 145%.
Turning to `CCOC(=O)c1c(NC(=O)COc2cccc(C)c2C)sc(C(C)=O)c1C`, the survival was 130%.
For `CCCCCn1c(-c2cccc(C)c2)nc2ccccc21`, the survival is 11% (active).
Then `Cc1cccc(NC(=O)c2sc3nc4c(cc3c2N)CCCCCC4)c1C`, with 121%.
Regarding `CCOc1ccccc1CNC(=O)c1cc2oc3ccccc3c2n1CC`, the survival is 2% (active).
For the compound `COc1ccc(CNc2nc3c(-c4ccccc4)nnn3c3ccccc23)cc1`, the survival was 90%.
To `CC(C)(C)OC(=O)N1CCC(c2c(C(=O)NCc3cccs3)cnn2-c2cccc(F)c2)CC1` belongs -6% (active); to `Cc1nn(CC(=O)NCc2cccc(F)c2)c(=O)c2c(C)n(-c3ccc(Cl)cc3)nc12`, 75%; to `CCOC(=O)c1ccccc1NC(=O)Cn1c(=O)n(Cc2ccccc2)c(=O)c2c(C)c(C)sc21`, 90%.
Take `CCc1ccc(NC(=O)N2CCN(C(=O)c3nsc4ccccc34)CC2)cc1`: the survival was 76%.
`CCOc1ccc(NC(=O)c2ccc(F)c(S(=O)(=O)N(CC)Cc3ccccc3)c2)cc1`: the survival was 77%.
On to `Cn1c(=O)c2c(nc(Oc3ccccc3)n2Cc2c(Cl)cccc2Cl)n(C)c1=O`, for which the survival is 73%.
`O=C(NCc1ccc(Cl)cc1)c1cc2ccc3cccnc3c2[nH]1`: the survival was 49%.
To `COc1ccccc1N1CCN(CC(O)COc2ccc(C)cc2C(C)(C)C)CC1` (configuration not stated) belongs 2% (active).
`O=C(c1ccc(F)cc1)n1nc(-c2ccc(Cl)cc2)nc1NCc1ccco1`: the survival was 76%.
Take `O=c1c(NCc2ccccc2Cl)nccn1-c1ccccc1`: the survival is -1% (active).
`COc1ccc2c(c1)-c1nc(NC(=O)c3ccc(C)cc3)sc1CC2`: the survival was 14% (active).
Consider `CN(C)CCn1c2c(c(SCC(=O)Nc3ccc(F)cc3F)nc1=O)CCC2`, for which the survival is 83%.
On to `Cc1ccccc1C(=O)Nc1sc2c(c1C(=O)NCc1ccco1)CCC(C(C)(C)C)C2` (configuration not stated), for which the survival was 88%.
For `CCCCN(C)CCCNC(=O)c1cc(-c2cccnc2)nc2ccccc12`, the survival is 77%.
For the compound `COCCCNC(=O)C1CCN(Cc2cc3ccccc3n2Cc2ccccc2C)CC1`, the survival was 78%.
Regarding `CCOC(=O)c1ccc(NC(=O)CSc2nc(-c3cccs3)cc(C(F)(F)F)c2C#N)cc1`, the survival was 85%.
Consider `CCCCn1c2ccc(F)cc2c2nnc(SCCN3CCCCC3)nc21`, for which the survival is 139%.
Then `CCOC(=O)c1cc(S(=O)(=O)Nc2cc(C)c(Cl)cc2OC)[nH]n1`, with 98%.
For `N#Cc1c(-n2ncnc2-c2cccc(Cl)c2)sc2c1CCCCC2`, the survival was 58%.
Then `CCCCn1cnc2cc(NCc3ccc(OCC)cc3)ccc21`, with 4% (active).
Take `O=C(CCSCc1ccccc1Cl)N1CCN(c2cccc(Cl)c2)CC1`: the survival was 75%.
In the case of `COc1ccc(S(=O)(=O)n2nc(C)c(S(=O)(=O)N3CCC(C)CC3)c2C)cc1OC`, the survival was 81%.
Consider `COc1ccc(C2=C(C)C(=O)N(Cc3ccc(C(=O)NCc4ccc(C)cc4)cc3)S2(=O)=O)cc1`, for which the survival was 89%.
Then `CCC(C(=O)Nc1cc(F)ccc1F)n1nc(-c2cc(C)ccc2C)ccc1=O` (configuration not stated), with 75%; and `CCCCc1c(C)nc2c(-c3ccc(OC)cc3)c(C)[nH]n2c1=O`, with 12% (active).
Consider `Cc1cc(C)n(-c2nc3cc(Cl)c(Cl)cc3nc2Nc2ccc(F)cc2C)n1`, for which the survival is 82%.
Then `Cc1ccc(C(=O)Nc2nc(-c3nnn(-c4cccc(Cl)c4C)c3C)ns2)cc1C`, with 136%; and `COC(=O)C1=C(C)N(C(C)C)C(=O)C1(NC(=O)c1ccc(C(C)(C)C)cc1)C(F)(F)F` (configuration not stated), with 65%; and `CCc1ccccc1N1CC(c2nc3ccccc3n2Cc2cccc(C)c2)CC1=O` (configuration not stated), with 66%.
As for `CN(C)CCN(Cc1ccco1)C(=O)c1cc2c(s1)-c1ccccc1OC2`, the survival was 70%.
Consider `O=C(Nc1ccc(C(=O)OCc2cc(=O)n3c4c(sc3n2)CCCC4)cc1)c1cccc(F)c1`, for which the survival was 81%.
On to `Cc1ccc(-c2nc(CS(=O)CC(=O)N3CCN(c4cccc(Cl)c4)CC3)c(C)o2)cc1` (configuration not stated), for which the survival is 5% (active).
Take `COc1ccc(C)cc1NC(=O)N(Cc1ccc(C)o1)C1CCN(C(C)=O)CC1`: the survival was 0% (active).
Take `CCc1ccccc1NC(=O)Cn1cc(S(=O)(=O)N2CCCC2)c(S(=O)(=O)N2CCCC2)c1`: the survival was 68%.
To `CN1C(=O)CC(=O)N(C)c2cc(S(=O)(=O)N(C)Cc3ccccc3)ccc21` belongs 24%.
To `CCOC(=O)c1cnc2ccc(OCC)cc2c1N1CCN(c2cccc(Cl)c2)CC1` belongs -9% (active); to `O=C(COc1ccc(Cl)cc1)Nc1nnc(S(=O)(=O)N2CCc3ccccc32)s1`, 12% (active); to `Cc1oc2ncnc(N3CCCCC3)c2c1C(=O)N1CCN(c2cccc(C(F)(F)F)c2)CC1`, 87%.
As to `Cc1ccc(C(=O)CSc2nc3cc(C(=O)NC4CCCC4)ccc3c(=O)n2CC2CCCO2)c(C)c1` (configuration not stated), the survival was 63%.
Take `CCc1ccc(Sc2cc(C(=O)NCCCN3CCC(C)CC3)c3ccccc3n2)cc1`: the survival is 68%.
To `Cc1ccc(NC(=O)CCn2nc(-c3ccccc3)c3ccccc3c2=O)c(C)c1` belongs 75%; to `COc1cccc(C2C=C(c3ccc(C)c(C)c3)Nc3nnnn32)c1OC` (configuration not stated), 71%.

Values taken from PubChem BioAssay AID463173 (ICCB-Longwood Screening Facility, Harvard Medical School, 2010).
